Sm TGR inh – S. mansoni TGR enzyme inhibition. purified TGR, DTNB reduction, TNB absorbance 405 nm. 360,000 compounds, 3% hits. Potency, µM (top dose mostly 114 µM), without a hit: at the highest dose activity change, negative = inhibition, usual class: inhibitors; further: nearly all actives have a fitted effect of over 60% in size
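Kinetic colorimetric format: TGR-catalysed, NADPH-driven DTNB reduction monitored via TNB absorbance. Enzyme dispensed at 20 nM; compound exposure 15 min at room temperature before reaction start.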
LmPK inh – LmPK (Leishmania mexicana) enzyme inhibition; Q27686; purified LmPK, Kinase-Glo ATP luminescence, 1 h; Potency, µM (top dose mostly 57.5 µM), for inactives: at the top dose activity change, negative = inhibition, actives largely listed as inhibitors; 290,000 compounds, 0.37% hits; AID 1721
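Purified LmPK (0.1 nM) converted ADP (0.1 mM) to ATP with PEP (0.5 mM) in imidazole buffer pH 7.2 with KCl and MgCl2, 1 h at room temperature. ATP was read by Kinase-Glo luminescence; data normalized to uninhibited and no-enzyme controls.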
RE007 growth inh – less growth of the S. pombe RE007 Vpr strain; S. pombe RE007 Vpr strain, BacTiter-Glo ATP luminescence, 24 h; AID 651644; Potency, µM (titrated, usually from 92.2 µM), for the others: at the highest dose activity change, negative = less growth, hits mostly inhibitors; 360,000 compounds, 0.21% hits; active means well fitted falling curve with a large enough effect; inconclusive means small, poorly fitted or top-dose-only effect; inactive means no such curve, though single readings can be large or run the other way; further: nearly all actives have a fitted effect of over 50% in size
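Fission yeast strain RE007, carrying one chromosomally integrated HIV-1 vpr copy, was seeded at OD 0.01 in PMG+AL medium with 23 nL pinned compound. After 24 h at 30 °C and 99% humidity, viability was read by BacTiter-Glo luminescence.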
Tb PYK inh – inhibitors of Trypanosoma brucei pyruvate kinase | 410,000 compounds, 0.12% hits | TbPYK enzyme, Kinase-Glo Plus ATP luminescence, 45 min | Potency, µM (doses to about 76.8 µM), inactives show top-dose activity, negative = inhibition, actives largely listed as inhibitors | Q57TT1 | AID 624173; further: nearly all actives have a fitted effect of over 50% in size
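T. brucei PYK with substrate was exposed to pin-transferred compounds across a concentration series, then started with 130 uM ADP (final). After 45 min at room temperature, Kinase-Glo Plus luminescence was read, normalized and curve-fitted.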
Giardia FBPA inh-1 – inhibitors of Giardia lamblia fructose-1,6-bisphosphate aldolase; A8B2U2; Potency, µM (titrated, usually from 59.6 µM), for the others: at the top dose activity, negative = inhibition, actives largely listed as inhibitors; 290,000 compounds, 0.71% hits; purified Giardia FBPA; further: nearly all actives have a fitted effect of over 55% in size
Target sequence (A8B2U2 whole entry, looked up): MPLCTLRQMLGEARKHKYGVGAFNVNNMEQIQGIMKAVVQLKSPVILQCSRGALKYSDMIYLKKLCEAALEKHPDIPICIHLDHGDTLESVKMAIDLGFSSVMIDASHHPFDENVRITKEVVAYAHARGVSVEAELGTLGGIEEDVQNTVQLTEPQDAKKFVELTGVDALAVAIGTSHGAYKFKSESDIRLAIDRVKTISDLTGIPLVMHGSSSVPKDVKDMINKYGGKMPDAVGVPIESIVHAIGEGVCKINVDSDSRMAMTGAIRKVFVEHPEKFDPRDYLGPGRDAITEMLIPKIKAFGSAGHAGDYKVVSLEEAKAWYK
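Giardia FBPA (40 nM reagent) was preincubated 10 min at RT with compound (up to 57.5 uM final), then substrate plus GAPDH/TPI/NAD/arsenate coupling system with diaphorase/resazurin was added; resorufin fluorescence (525/598 nm) was read after 20 min.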
Giardia growth – inhibitors of Giardia lamblia growth; 1,500 compounds, 5% hits; Giardia lamblia trophozoite growth inhibition; shares compounds with Giardia FBPA inh-1; Potency, µM (titrated, usually from 57.5 µM), for the others: at the highest dose activity change, negative = inhibition, hits mostly inhibitors;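 further: trophozoites exposed to compound for 48 h at 37 °C; nearly all actives have a fitted effect of over 70% in size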
Mammal cell tox – toxic to mammalian cells in Giardia aldolase counter-screen | shares compounds with Giardia FBPA inh-1 | mammalian cell viability counter-screen, qHTS | Potency, µM (highest dose often 57.5 µM), for inactives: at the top dose viability change, negative = toxicity, most hits filed as inhibitors | 1,500 compounds, 4% hits | AID 2786;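 further: Chinese hamster ovary cells used as mammalian cytotoxicity surrogate; viability measured as cellular ATP by luminescence; compound exposure lasted 48 h before reading; nearly all actives have a fitted effect of over 60% in size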
Giardia FBPA inh-2 – confirmation of Giardia fructose-bisphosphate aldolase inhibitors; shares compounds with Giardia FBPA inh-1; purified Giardia aldolase enzyme activity, qHTS; Potency, µM (top dose mostly 57.5 µM), for the others: at the top dose activity change, negative = inhibition, most hits filed as inhibitors; 1,500 compounds, 5% hits; AID 2787; further: nearly all actives have a fitted effect of over 45% in size
Rabbit FBPA inh – rabbit FBP aldolase inhibition by Giardia aldolase hits; shares compounds with Giardia FBPA inh-1; Rabbit muscle FBPA enzyme inhibition, selectivity counter-screen; Potency, µM (series often up to 57.5 µM), for inactives: at the highest dose activity, negative = inhibition, most hits filed as inhibitors; 1,500 compounds, 4% hits; AID 2794; further: nearly all actives have a fitted effect of over 60% in size
GAPDH counter – counter-screen for Giardia aldolase inhibitors: GAPDH coupling enzyme | Potency, µM (top dose mostly 57.5 µM), inactives show top-dose activity change, negative = inhibition, actives largely listed as inhibitors | 1,500 compounds, 6% hits | GAPDH coupling enzyme counterscreen, biochemical, qHTS | shares compounds with Giardia FBPA inh-1; further: nearly all actives have a fitted effect of over 55% in size
Numbers without * were called inactive; ? = inconclusive; nt = not tested or not shown; [ ] = another dose, or the depositor's remark. Rows were chosen to be rich in hits. Some 3.3% of all compounds tested hit in one or more screens of this group. Unless noted, the call rests on the fitted dose curve; in most records, active means well fitted curve in the direction sought with a large enough effect; inconclusive means small, poorly fitted or top-dose-only effect, or another doubt; inactive means no such curve, though single readings can be large; an effect the other way counts as inactive or inconclusive. On the % scale 0 is the no-effect control and ±100 the full control effect; potency means the concentration at half of the fitted maximal effect.

SMILES	Sm TGR inh	LmPK inh	RE007 growth inh	Tb PYK inh	Giardia FBPA inh-1	Giardia growth	Mammal cell tox	Giardia FBPA inh-2	Rabbit FBPA inh	GAPDH counter
CC(C(=O)Nc1cccc([N+](=O)[O-])c1)n1nnc2ccccc21 (configuration not stated)	-26.3%	2.1%	16.0%	-6.8%	4.0%	nt	nt	nt	nt	nt
O=C(O)CNC(=S)N(Cc1ccc(F)cc1)C1CCCCC1	-1.0%	3.9%	0.5%	3.0%	15.7%	nt	nt	nt	nt	nt
CCOc1cc(/C=C2\SC(N)=NC2=O)ccc1O	-33.0%	-7.0%	20.3%	-20.0%	7.94µM*	-13.5%[10.4 µM]	-4.2%	-12.5%	-0.6%	0.6%
CCN(CC)S(=O)(=O)c1ccc(C)c(NC(=O)CNCCN(C(C)C)C(C)C)c1	nt	3.5%	-4.3%	37.1%	14.1µM*	23.6%	13.3%	6.8%	3.1%	11.8%
O=C(CCc1nnc2ccc(N3CCC4(CC3)OCCO4)nn12)NCc1ccccc1Cl	-17.3%	3.6%	6.9%	2.8%	1.2%	nt	nt	nt	nt	nt
Clc1cccc(Nc2c3c(nc4ncnn24)CCC3)c1	-19.6%	1.2%	1.6%	3.7%	?	nt	nt	nt	nt	nt
COc1ccc(-c2nnc(SCC(=O)N3CCc4ccccc43)o2)cc1OC	5.5%	nt	nt	1.7%	nt	nt	nt	nt	nt	nt
O=S(=O)(NCc1cccs1)c1cccc(S(=O)(=O)N2CCCCC2)c1	1.4%	3.9%	-0.1%	9.1%	-7.7%	nt	nt	nt	nt	nt
COC(=O)/C=C/C(=O)Nc1cccc(C(F)(F)F)c1	-15.3%	-1.0%	-27.1%	3.3%	2.1%	nt	nt	nt	nt	nt
O=C(CNC1CC1)Nc1cc(C(F)(F)F)ccc1Cl	-11.7%	-11.0%	19.1%	1.1%	7.92µM*	?	-11.6%	-1.5%	4.1%	4.6%
CSc1nc(-c2ccco2)nn1C(=O)c1cccs1	?	3.4%	-12.3%	-2.7%	-2.4%	nt	nt	nt	nt	nt
Cc1cccc(N(CC(=O)N/N=C/c2cc([N+](=O)[O-])ccc2Cl)S(C)(=O)=O)c1C	-5.7%	1.3%	-4.9%	-3.5%	17.7µM*	-3.4%[38.3 µM]	0.6%	-16.3%	-16.8%	?
O=C(NC1CCCCC1)c1cccnc1C(=O)O	1.1%	0.8%	-2.9%	12.7%	5.61µM*	10.3%	6.0%	6.2%	10.5%	13.1%
COc1ccc(OC)c(-n2c(=S)[nH]c3cc(C(=O)N4CCC(C(N)=O)CC4)ccc3c2=O)c1	-8.8%	-0.7%	22.4%	-3.1%	0.3%	nt	nt	nt	nt	nt
Cc1ccc2cc(C(c3nnnn3CC3CCCO3)N3CCc4ccccc4C3)c(=O)[nH]c2c1 (configuration not stated)	?	1.6%	-4.6%	0.0%	?	nt	nt	nt	nt	nt
CC(C)N(CC#CCC(O)(c1ccccc1)C1CCCC1)CCO (configuration not stated)	-34.6%	5.6%	16.9%	-8.9%	9.98µM*	4.0%[38.3 µM]	-2.6%	2.2%	1.3%	-0.1%
CCN(CC)S(=O)(=O)c1ccc(C)c(NC(=O)CN2CCN(Cc3ccccc3)CC2)c1	5.0%	-2.0%	-5.5%	22.4%	19.9µM*	-11.2%[10.4 µM]	-27.6%	1.9%	-1.0%	8.3%
OCC1CCCC(n2cnc3c(=S)nc[nH]c32)O1 (configuration not stated)	-5.0%	6.0%	5.7%	-13.4%	3.97µM*	7.9%[38.3 µM]	16.9%	-2.8%	-0.9%	?

From PubChem
